Our source for the growth inhibition values is PubChem BioAssay (NCI).

A short description of test [1]: NCI Yeast Anticancer Drug Screen. Data for the rad50 strain (AID 155).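 Note: 0% = growth of vehicle-only cultures of the same strain.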 The following applies: S. cerevisiae rad50 strain growth inhibition, hits give high values. The gist of the method:
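Relative growth inhibition (compound vs vehicle) was measured in yeast with a defined repair-gene alteration.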

The nature of test [2]: NCI Yeast Anticancer Drug Screen. Data for the mec2-1 strain (AID 157). The conditions noted are these: S. cerevisiae mec2-1 strain, hits give high values. In a few lines:
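mec2-1 yeast strain, carrying an alteration in DNA damage repair or cell cycle control, was exposed to compounds; growth inhibition was measured relative to vehicle-treated controls.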

The nature of test [3]: NCI Yeast Anticancer Drug Screen. Data for the sgs1 mgt1 strain (AID 161).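 Note: 0% = growth of cultures given vehicle only.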 The following applies: S. cerevisiae sgs1 mgt1 strain, hits give high values. The gist of the method:
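This yeast growth screen uses a strain with defined DNA-repair lesions; compound-treated growth is compared with vehicle-treated growth.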

Test [4] can be described thus: NCI Yeast Anticancer Drug Screen. Data for the cln2 rad14 strain (AID 165).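 Note: 0% = growth equal to vehicle treated cultures.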 The conditions noted are these: S. cerevisiae cln2 rad14 strain, hits give high values. In a few lines: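 Yeast carrying cln2 and rad14 alterations (cell cycle control and DNA damage repair) were exposed to compounds. Growth inhibition was measured against vehicle-treated controls.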
Test [5] can be described thus: NCI Yeast Anticancer Drug Screen. Data for the bub3 strain (AID 167). The conditions noted are these: S. cerevisiae bub3 mutant strain, hits give high values. The gist of the method:
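Screening used yeast with an engineered genetic alteration affecting cell cycle control. Compound-exposed cultures were compared with vehicle cultures, and reduced growth was taken as inhibition.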

A short description of test [6]: NCI Yeast Anticancer Drug Screen. Data for the mlh1 rad18 strain (AID 175). The conditions noted are these: S. cerevisiae mlh1 rad18 strain growth inhibition, hits give high values. In a few lines: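 Growth inhibition of the yeast strain was measured after compound exposure and expressed relative to vehicle-treated controls. The strain carries defined defects in DNA damage repair.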

[7] abbreviates: at 5.0 µM (retest, dose inferred, filed as 0.5).
Where [8] appears, read: at 50.0 µM (retest, dose inferred, filed as 5.0).

Structures are written as SMILES. This is part of a sample that, as a whole, favours compounds with a hit. Of some 79,000 tested, about 15% had one in any assay. Unmarked numbers belong to inactive results. Active and inactive are the calls of the source. Cut-off read from the data, not from the text of the source: active = growth inhibition above about 70%; inactive = the rest.

Take `C[C-](O)O.O/C(=C\[C-](O)c1ccccc1)c1ccccc1.O/C(=C\[C-](O)c1ccccc1)c1ccccc1.[Nd+3]` (configuration not stated): the growth inhibition was 36% in test [1] (setting [7]); 36% in test [1] (setting [8]); 90.1% (active) in test [1] (at 50.0 µM); 36% in test [2] (setting [7]); 36% in test [2] (setting [8]); 92.7% (active) in test [2] (at 50.0 µM). For the same compound, the growth inhibition was 42% in test [3] (setting [7]); 42% in test [3] (setting [8]); 93.3% (active) in test [3] (at 50.0 µM); 21% in test [4] (setting [7]); 21% in test [4] (setting [8]); 88.7% (active) in test [4] (at 50.0 µM). Also, the growth inhibition was 20% in test [5] (setting [7]); 20% in test [5] (setting [8]); 90.2% (active) in test [5] (at 50.0 µM); 30% in test [6] (setting [7]); 30% in test [6] (setting [8]); 85.9% (active) in test [6] (at 50.0 µM).

Turning to `O=C(Nc1cc(Cl)cc(Cl)c1)OCCCl`, the growth inhibition was 53% in test [1] (setting [7]); 87% (active) in test [1] (setting [8]); 90.8% (active) in test [1] (at 50.0 µM); 32% in test [2] (setting [7]); 77% (active) in test [2] (setting [8]); 93% (active) in test [2] (at 50.0 µM). Further, the growth inhibition is 36% in test [3] (setting [7]); 84% (active) in test [3] (setting [8]); 93.8% (active) in test [3] (at 50.0 µM); 24% in test [4] (setting [7]); 63% in test [4] (setting [8]); 92% (active) in test [4] (at 50.0 µM). Also, the growth inhibition was 41% in test [5] (setting [7]); 88% (active) in test [5] (setting [8]); 92.6% (active) in test [5] (at 50.0 µM); 53% in test [6] (setting [7]); 93% (active) in test [6] (setting [8]); 92.5% (active) in test [6] (at 50.0 µM).

For the compound `COc1cc(C(c2cc3c(cc2O)OCO3)N2CCCCC2)cc(OC)c1OC` (configuration not stated), the growth inhibition in test [1] (setting [7]) was -4%; in test [1] (setting [8]), 13%; in test [1] (at 50.0 µM) it was 25%; in test [2] (setting [7]) it was 0%; in test [2] (setting [8]) it was 20%; in test [2] (at 50.0 µM), 34.6%. For the same compound, the growth inhibition was -5% in test [3] (setting [7]); -33% in test [3] (setting [8]); 21.8% in test [3] (at 50.0 µM); -6% in test [4] (setting [7]); -3% in test [4] (setting [8]); 67.5% in test [4] (at 50.0 µM). Moreover, the growth inhibition in test [5] (setting [7]) is -1%; in test [5] (setting [8]), 4%; in test [5] (at 50.0 µM), 31.6%; in test [6] (setting [7]) it was -6%; in test [6] (setting [8]), 6%; in test [6] (at 50.0 µM), 62.6%.

For `Nc1ccc2ccccc2c1Cc1c(O)ccc2ccccc12`, the growth inhibition in test [1] (setting [7]) was 9%; in test [1] (setting [8]) it was 96% (active); in test [1] (at 50.0 µM), 99.2% (active); in test [2] (setting [7]), 0%; in test [2] (setting [8]), 98% (active); in test [2] (at 50.0 µM) it was 98.8% (active). Moreover, the growth inhibition in test [3] (setting [7]) was 6%; in test [3] (setting [8]), 98% (active); in test [3] (at 50.0 µM) it was 98.9% (active); in test [4] (setting [7]), 1%; in test [4] (setting [8]), 88% (active); in test [4] (at 50.0 µM), 84.5% (active). For the same compound, the growth inhibition was 0% in test [5] (setting [7]); 63% in test [5] (setting [8]); 88.8% (active) in test [5] (at 50.0 µM); 6% in test [6] (setting [7]); 88% (active) in test [6] (setting [8]); 95.7% (active) in test [6] (at 50.0 µM).

Take `CCN(CC)CCNCc1ccccc1`: the growth inhibition was -157% in test [1] (setting [7]); -178% in test [1] (setting [8]); -7.3% in test [1] (at 50.0 µM); -49% in test [2] (setting [7]); -57% in test [2] (setting [8]); -1.15% in test [2] (at 50.0 µM). The growth inhibition in test [3] (setting [7]) was -64%; in test [3] (setting [8]), -67%; in test [3] (at 50.0 µM), 10.9%; in test [4] (setting [7]), -62%; in test [4] (setting [8]) it was -66%; in test [4] (at 50.0 µM), 38.7%. Also, the growth inhibition is -70% in test [5] (setting [7]); -86% in test [5] (setting [8]); 5.45% in test [5] (at 50.0 µM); -139% in test [6] (setting [7]); -119% in test [6] (setting [8]); 1.8% in test [6] (at 50.0 µM).

On to `Cc1ccc2c(c1)C(=O)N(CC[P+](c1ccccc1)(c1ccccc1)c1ccccc1)C2=O`, for which the growth inhibition in test [1] (setting [7]) was 81% (active); in test [1] (setting [8]) it was 89% (active); in test [1] (at 50.0 µM) it was 61.8%; in test [2] (setting [7]), 63%; in test [2] (setting [8]), 85% (active); in test [2] (at 50.0 µM), 63.8%. Besides, the growth inhibition was 74% (active) in test [3] (setting [7]); 91% (active) in test [3] (setting [8]); 66.8% in test [3] (at 50.0 µM); 65% in test [4] (setting [7]); 79% (active) in test [4] (setting [8]); 36% in test [4] (at 50.0 µM). Also, the growth inhibition is 84% (active) in test [5] (setting [7]); 90% (active) in test [5] (setting [8]); 66.7% in test [5] (at 50.0 µM); 71% (active) in test [6] (setting [7]); 82% (active) in test [6] (setting [8]); 62.3% in test [6] (at 50.0 µM).

In the case of `COc1ccc(C2C3=C(CCC(CN(C)C)C3=O)OC3=C2C(=O)C(CN(C)C)CC3)cc1` (configuration not stated), the growth inhibition in test [1] (setting [7]) was -17%; in test [1] (setting [8]), -7%; in test [1] (at 50.0 µM), -35.5%; in test [2] (setting [7]), -3%; in test [2] (setting [8]), -1%; in test [2] (at 50.0 µM), 4.1%. Further, the growth inhibition in test [3] (setting [7]) is -20%; in test [3] (setting [8]), -5%; in test [3] (at 50.0 µM), -20.6%; in test [4] (setting [7]) it was -1%; in test [4] (setting [8]) it was 1%; in test [4] (at 50.0 µM), 44.7%. For the same compound, the growth inhibition in test [5] (setting [7]) is -17%; in test [5] (setting [8]) it was -17%; in test [5] (at 50.0 µM), -3.5%; in test [6] (setting [7]), -13%; in test [6] (setting [8]), -7%; in test [6] (at 50.0 µM), 21.1%.

On to `CC1=NC2=NC(CCCC(=O)OCc3ccc(Cl)c(Cl)c3)=NC3=CC=CC(=N1)N32`, for which the growth inhibition in test [1] (setting [7]) is 9%; in test [1] (setting [8]) it was 54%; in test [1] (at 50.0 µM) it was 61.1%; in test [2] (setting [7]), 17%; in test [2] (setting [8]), 52%; in test [2] (at 50.0 µM), 31.1%. For the same compound, the growth inhibition is 5% in test [3] (setting [7]); 60% in test [3] (setting [8]); 67.7% in test [3] (at 50.0 µM); 6% in test [4] (setting [7]); 46% in test [4] (setting [8]); 41% in test [4] (at 50.0 µM). Besides, the growth inhibition in test [5] (setting [7]) is 1%; in test [5] (setting [8]) it was 38%; in test [5] (at 50.0 µM) it was 7.65%; in test [6] (setting [7]), 5%; in test [6] (setting [8]) it was 58%; in test [6] (at 50.0 µM) it was 63.1%.

Consider `O=[N+]([O-])c1ccc2c(N=Nc3ccc4ccccc4c3O)c(O)cc(S(=O)(=O)O)c2c1`, for which the growth inhibition in test [1] (setting [7]) is 32%; in test [1] (setting [8]), 34%; in test [1] (at 50.0 µM), 85.6% (active); in test [2] (setting [7]), 13%; in test [2] (setting [8]), 17%; in test [2] (at 50.0 µM), 55.8%. Besides, the growth inhibition in test [3] (setting [7]) is 17%; in test [3] (setting [8]), 29%; in test [3] (at 50.0 µM), 74.7% (active); in test [4] (setting [7]) it was -32%; in test [4] (setting [8]), -68%; in test [4] (at 50.0 µM), 30.6%. Further, the growth inhibition in test [5] (setting [7]) was -7%; in test [5] (setting [8]) it was 22%; in test [5] (at 50.0 µM) it was 82.7% (active); in test [6] (setting [7]), 9%; in test [6] (setting [8]), 36%; in test [6] (at 50.0 µM), 86.5% (active).
